Screening results: PubChem BioAssay, National Center for Advancing Translational Sciences (NCATS)
Hits are enriched below; roughly 0.4% of the tested compounds scored in any of these assays.
EPAC2 antag – qHTS for Antagonist of cAMP-regulated guanine nucleotide exchange factor 2 (EPAC2): primary screen. Rap guanine nucleotide exchange factor 4 (Homo sapiens), Q8WZA2. EPAC2 GEF exchange of Rap1B-BODIPY-GDP, fluorescence. Potency, µM (highest dose often 114 µM), for inactives: at the highest dose activity, negative = inhibition, actives largely listed as inhibitors. actives 0.18% (n = 360,000); further: on the % scale 0 is the no-effect control and ±100 the full control effect; nearly all actives have a fitted effect of over 45% in size
RGS4 inhibitor – Inhibitors of Regulator of G Protein Signaling (RGS) 4: qHTS; Regulator of G-protein signaling 4 (Homo sapiens), P49798; Transcreener GDP fluorescence polarization, RGS4-accelerated GTP hydrolysis; Potency, µM (highest dose often 114 µM), for inactives: top-dose activity change, negative = inhibition, hits mostly inhibitors; actives 0.039% (n = 390,000); further: on the % scale 0 is the no-effect control and ±100 the full control effect; nearly all actives have a fitted effect of over 75% in size
Target sequence (P49798 whole entry, looked up): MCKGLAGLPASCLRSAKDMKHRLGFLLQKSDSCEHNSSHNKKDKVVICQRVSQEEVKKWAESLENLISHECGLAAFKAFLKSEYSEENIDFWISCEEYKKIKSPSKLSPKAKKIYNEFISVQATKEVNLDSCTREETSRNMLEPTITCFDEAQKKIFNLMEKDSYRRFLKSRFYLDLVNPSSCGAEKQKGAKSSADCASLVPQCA
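MLSMR compounds (23 nl, pin-transferred) preincubated 10 min at room temperature with a 500nM (2x) first reagent, then RGS4 at 900nM (2x) plus Transcreener GDP mix added; fluorescence polarization (620/688 nm) read before and after 90 min at 30 °C.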
EPAC1 antagonist – qHTS for Antagonist of cAMP-regulated guanine nucleotide exchange factor 3 (EPAC1): primary screen. Rap guanine nucleotide exchange factor 3 (Homo sapiens), O95398. EPAC1 GEF assay, Rap1b-BODIPY-GDP exchange fluorescence. Potency, µM (top dose mostly 115 µM), without a hit: at the highest dose activity change, negative = inhibition, most hits filed as inhibitors. actives 0.14% (n = 360,000);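 further: plate controls were vehicle for no effect and positive control for full effect; nearly all actives have a fitted effect of over 50% in size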
ERG Ets-DNA blk – qHTS for Small Molecule Inhibitors of the ERG Ets/DNA interaction; actives 0.028% (n = 370,000); fluorescence polarization, His-ERG Ets domain / labelled DNA; Potency, µM (series often up to 76.9 µM), for the others: top-dose FP activity, negative = inhibition, usual class: inhibitors; AID 624246, 2012; Transcriptional regulator ERG (Homo sapiens), P11308; active means well fitted inhibition curve with a large enough effect in the polarisation, with a control signal flat; inconclusive means small, poorly fitted or top-dose-only effect, or effect the other way, or a change in a side signal; inactive means no such curve, though single readings can be large or run the other way; the % refers to the polarisation;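 further: polarization taken with two DNA probes labelled with fluorescein and Texas red; % of control where 0% means no effect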
Target sequence (P11308 whole entry, looked up, the tested form may be a part): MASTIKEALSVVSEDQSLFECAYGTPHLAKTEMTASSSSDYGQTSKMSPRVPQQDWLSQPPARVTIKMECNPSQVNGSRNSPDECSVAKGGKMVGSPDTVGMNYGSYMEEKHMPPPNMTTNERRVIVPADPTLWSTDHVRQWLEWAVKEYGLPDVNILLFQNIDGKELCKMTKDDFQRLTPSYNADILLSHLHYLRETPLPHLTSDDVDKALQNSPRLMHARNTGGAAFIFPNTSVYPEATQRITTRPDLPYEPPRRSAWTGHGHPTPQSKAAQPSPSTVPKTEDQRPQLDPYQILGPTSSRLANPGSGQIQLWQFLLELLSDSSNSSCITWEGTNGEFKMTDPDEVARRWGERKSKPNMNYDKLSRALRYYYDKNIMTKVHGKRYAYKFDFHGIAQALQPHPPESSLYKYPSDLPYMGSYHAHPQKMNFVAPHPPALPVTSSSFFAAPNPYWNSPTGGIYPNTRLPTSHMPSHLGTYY
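His-tagged ERG Ets domain (1 uM in the protein solution; 300mM KCl, 50mM Tris-HCl, 1mM EDTA, 1mM DTT, pH 7.5) received compound, then a probe mix of 5 nM fluorescein-DNA and 100nM Texas-615-DNA. Fluorescence polarization was read for both dyes.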
EPAC2 agonist – qHTS for Agonist of cAMP-regulated guanine nucleotide exchange factor 4 (EPAC2): primary screen | Rap guanine nucleotide exchange factor 4 (Homo sapiens), Q8WZA2 | actives 0.079% (n = 360,000) | EPAC2 activation, biochemical qHTS; response scale: 100% = 6.5 mM cAMP response | AID 720711, 2013 | Potency, µM (doses to about 154 µM), inactives show at the top dose activation, actives largely listed as activators; further: nearly all actives have a fitted effect of over 50% in size
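Fluorescence exchange assay: 100 nM EPAC2 with 250 nM RAP1B-BODIPY-GDP and 50 uM GDP; compounds tested as a concentration-titration series (qHTS). Loss of Rap1-bound BODIPY-GDP fluorescence read at 480/540 nm; data normalized to 6.5 mM cAMP.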
EPAC1 agonist – qHTS for Agonist of cAMP-regulated guanine nucleotide exchange factor 3 (EPAC1): primary screen. Rap guanine nucleotide exchange factor 3 (Homo sapiens), O95398. EPAC1 agonist qHTS, biochemical assay; response scale: 100% = response to 6.5 mM cAMP. Potency, µM (titrated, usually from 154 µM), inactives show top-dose activation, hits mostly activators. actives 0.073% (n = 360,000). AID 720707, 2013; further: nearly all actives have a fitted effect of over 60% in size
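Multi-concentration qHTS readout: loss of Rap1B-bound BODIPY-GDP fluorescence driven by 100 nM EPAC1 with excess GDP (50 uM), monitored kinetically at room temperature; agonist response expressed relative to 6.5 mM cAMP.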
* marks the source's active call; other numbers are inactive results; i = inactive; ? = inconclusive; nt = no result given; ! = a repeat was not active; [ ] = another dose, or the depositor's remark. Unless noted, the call rests on the fitted dose curve; in most records, active means well fitted curve in the direction sought with a large enough effect; inconclusive means small, poorly fitted or top-dose-only effect, or another doubt; inactive means no such curve, though single readings can be large; an effect the other way counts as inactive or inconclusive. Potency means the concentration at half of the fitted maximal effect.

SMILES | EPAC2 antag | RGS4 inhibitor | EPAC1 antagonist | ERG Ets-DNA blk | EPAC2 agonist | EPAC1 agonist
O=C1/C(=C\c2ccccc2)C[C@@]2(O)[C@H]3Cc4ccc(O)c5c4[C@@]2(CCN3CC2CC2)[C@@H]1O5 | nt | i | nt | nt | nt | nt
Clc1ccc(N2CCNCC2)nn1 | 2% | -26% | -1% | 3% | 0% | -1%
O=C1NC(=O)N(Cc2ccco2)C(=O)/C1=C/c1ccc(-c2cccc([N+](=O)[O-])c2)o1 | -27% | ? | 50µM* | -2% | 0% | 4%
Oc1cc2c(cc1O)[C@H]1c3ccccc3CN[C@H]1CC2 | nt | 240%[56.9 µM] | nt | nt | nt | nt
COc1cccc(NP(=O)(Oc2ccc(Cl)cc2)Oc2ccc(Cl)cc2)c1 | -7% | -1% | -23% | 6% | -1% | 3%
CC[C@H](Oc1ccc(Cl)cc1)C(=O)OC1C[C@H]2CC[C@@H](C1)N2C (stereo partly specified) | nt | 176%[56.9 µM] | nt | nt | nt | nt
CCCCn1c(NS(=O)(=O)c2ccc(C)cc2)c(C(=O)OCC)c2nc3ccccc3nc21 | -9% | ? | ? | 8% | -8% | 112µM*
O=C1NC(=S)N(c2ccccc2)C(=O)/C1=C/c1ccco1 | -25% | -109%[56.9 µM] | 20µM* | 42% | 4% | 21%
O=C1NC(=O)N(Cc2ccc(F)cc2)C(=O)/C1=C\c1ccc([N+](=O)[O-])s1 | 0% | ? | 20µM* | 68% | -4% | -9%
O=[N+]([O-])c1cccc(NP(=O)(Oc2ccccc2)Oc2ccccc2)c1 | 25µM* | 23% | 0% | -4% | 12% | 12%
O=C1NC(=O)N(Cc2ccco2)C(=O)/C1=C\c1cccn1CCOc1ccc(Cl)cc1 | -8% | ? | 50µM* | 17% | 5% | -12%
COc1ccc(CN2C(=O)NC(=O)/C(=C/c3ccc([N+](=O)[O-])s3)C2=O)cc1 | 3% | ? | 40µM* | 72% | -10% | -7%
CC(C)(C)C(=O)OC1=CN(Cc2ccccc2)S(=O)(=O)c2ccccc21 | nt | ? | nt | 3% | nt | nt
Oc1ccc2c3c1O[C@H]1c4c(c5ccccc5n4Cc4ccccc4)C[C@@]4(O)C(C2)N(CC2CC2)CC[C@]314 | nt | i | nt | nt | nt | nt
N.N.N.N.N.N.N.N.N.N.N.N.N.N.O.O.[Ru+4].[Ru+5].[Ru+5] | nt | 19µM* | nt | nt | nt | nt
C=C1C(=O)O[C@@H]2C[C@@H](C)[C@@H]3C=CC(=O)[C@@]3(C)[C@@H](O)[C@H]12 | -5% | 21µM* | -17% | -1% | 1% | 14%
CC(C)CCOP(=O)(c1ccc(N(C)C)cc1)C(O)c1c(Cl)cccc1Cl (stereo unspecified) | ? | 50% | ? | -2% | 3% | -3%
C=C(C)[C@@H]1CC[C@]2(C(=O)O)CC[C@]3(C)[C@H](CCC4[C@@]5(C)CC[C@H](O)C(C)(C)[C@@H]5CC[C@]43C)[C@@H]12 (stereo partly specified) | nt | i | nt | nt | nt | nt
COc1ccc(CN2C(=O)NC(=O)/C(=C\c3ccco3)C2=O)cc1 | 2% | ? | 50µM* | 78% | 4% | -6%
Oc1ccc(Cl)cc1Cc1cc(Cl)ccc1O | 79µM* | 1% | -13% | -1% | 9% | 4%
CCC1C(=O)OCC1Cc1cncn1C (stereo unspecified) | nt | 27µM*! | nt | nt | nt | nt
Cc1cccc(Cn2c(SCc3ccc(C(=O)NC4CCCCC4)cc3)nc3cccnc32)c1 | nt | ? | nt | 0% | nt | nt
S=C(S)N1CCCC1 | 1% | 5.3µM*! | -3% | -3% | 8% | -19%
Clc1cncc(N2CCNCC2)n1 | nt | 4.2µM* | nt | nt | nt | nt
Cc1[nH]n(-c2ccccc2)c(=O)c1C(c1cccc([N+](=O)[O-])c1O)c1c(C)[nH]n(-c2ccccc2)c1=O | -11% | -5% | 56µM* | -3% | 1% | 0%
SMILES | EPAC2 antag | RGS4 inhibitor | EPAC1 antagonist | ERG Ets-DNA blk | EPAC2 agonist | EPAC1 agonist
CCCOC(=O)Nc1ccc([As](=O)(O)O)cc1NC(=O)OCCC | 2% | -3% | -5% | 2% | 7% | 4%
Cl.Cl.Cl.Cl.Cl.Cl.N.N.N.N.NNNNN.NNNNN.O.O.[Ru].[Ru].[Ru] | nt | i | nt | nt | nt | nt
CN1C(=O)/C(=C/c2cccn2-c2ccc3ccccc3c2)C(=O)NC1=S | 1% | ? | 32µM* | 18% | -4% | -16%
Cc1ccc(-c2[nH]c(=S)[nH]c(=O)c2C#N)cc1 | -10% | -41% | ? | 2% | 5% | 6%
O=C(N1CCCCCC1)N1CC1 | -3% | 2% | -13% | 5% | 0% | 6%
CN1C[C@@H](C(=O)N[C@@]2(C)O[C@]3(O)C4CCCN4C(=O)[C@@H](Cc4ccccc4)N3C2=O)C=C2c3cccc4[nH]cc(c34)C[C@@H]21 (stereo partly specified) | nt | 85%[56.9 µM] | nt | nt | nt | nt
CN(N=O)c1ccc(O)c(O)c1 | nt | 6µM* | nt | nt | nt | nt
COc1cc(C(c2c(C)[nH]n(-c3ccccc3)c2=O)c2c(C)[nH]n(-c3ccccc3)c2=O)cc(OC)c1OC | -9% | -17% | -13% | nt | 6% | 8%
CN[C@@H]1C[C@H](c2ccc(Cl)c(Cl)c2)c2ccccc21 | nt | i | nt | nt | nt | nt
CCOC(=O)Nc1ccc(NCc2ccc(F)cc2)nc1N | ? | 8.4µM* | ? | 17% | 10% | 14%
NS(=O)(=O)c1cc(C(=O)OCC(=O)Nc2ccc3[nH]c(=O)[nH]c3c2)ccc1Cl | -4% | ? | 3% | 1% | 1% | 4%
O=C(OC1CCN(CCCl)CC1)C(c1ccccc1)c1ccccc1 | 13µM* | -12% | 2% | 3% | 10% | 6%
CCn1c(O)c(C=Nc2ccc(N3CCOCC3)cc2)c(=O)n(CC)c1=S | 112% | -24% | 1% | -11% | 100µM* | 7%
COc1ccc(CN2C(=O)NC(=O)/C(=C\c3cc(OC)c(OC)c(OC)c3)C2=O)cc1 | 0% | ? | -21% | 5% | 20% | 8%
O=C(C[C@H]1C=C[C@H](NC(=O)Nc2ccccc2F)[C@@H](CO)O1)NCc1ccc(-c2ccccc2)cc1 | ? | nt | 5% | nt | 3% | -1%
